Compound activity from PubChem.
Rows were chosen to be rich in hits. Some 19% of all compounds tested hit in one or more screens of this group.
TGFb inhibitor: qHTS for Inhibitors of TGF-b; actives 1.2% (n = 410,000); AID 588855, 2011; Potency, µM (doses to about 46.1 µM), most hits filed as inhibitors; HepG2 CAGA-GFP TGF-b/SMAD3 reporter, GFP fluorescence, 18 h; TGF-beta stimulated, 500 pg/mL final; also: nearly all actives have a fitted effect of over 65% in size
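HEPG2 CAGA-GFP, 1000 cells/well; 2 h settle, 37 C; cpd via pin tool; TGF-b 500 pg/mL final; 18 h, 37 C; GFP imaging ex488/em500-530; %Activity normalised to -TGF-b and +DMSO controls; CRC fit, curve class.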
TDP1 block: qHTS Assay for Inhibitors of Tyrosyl-DNA Phosphodiesterase (TDP1) | actives 0.28% (n = 350,000) | Potency, µM (series often up to 130 µM), hits mostly inhibitors | AID 485290, 2010 | Tyrosyl-DNA phosphodiesterase 1 (Homo sapiens), Q9NUW8 | recombinant TDP1, AlphaScreen DNA substrate cleavage; also: nearly all actives have a fitted effect of over 40% in size
Target sequence (Q9NUW8 whole entry, looked up): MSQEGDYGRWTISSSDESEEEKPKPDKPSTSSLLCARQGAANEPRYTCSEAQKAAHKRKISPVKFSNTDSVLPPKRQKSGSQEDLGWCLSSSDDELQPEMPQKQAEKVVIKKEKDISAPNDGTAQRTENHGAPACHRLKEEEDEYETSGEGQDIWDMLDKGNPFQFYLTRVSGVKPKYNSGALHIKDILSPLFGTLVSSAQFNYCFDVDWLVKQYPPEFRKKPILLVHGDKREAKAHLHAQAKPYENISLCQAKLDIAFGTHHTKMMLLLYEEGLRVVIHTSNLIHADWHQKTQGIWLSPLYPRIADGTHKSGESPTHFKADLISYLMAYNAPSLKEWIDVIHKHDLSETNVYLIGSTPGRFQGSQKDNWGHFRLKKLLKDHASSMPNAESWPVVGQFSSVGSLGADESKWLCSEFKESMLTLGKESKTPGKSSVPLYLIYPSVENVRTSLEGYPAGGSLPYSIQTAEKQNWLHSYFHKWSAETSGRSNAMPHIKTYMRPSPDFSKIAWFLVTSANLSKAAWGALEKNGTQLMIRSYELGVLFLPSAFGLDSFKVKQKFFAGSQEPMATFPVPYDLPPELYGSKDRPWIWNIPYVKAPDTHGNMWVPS
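Steps: enzyme plus compound, 15 min RT; add biotin/phosphotyrosine-FITC oligonucleotide (15 nM final), react 5 min; add donor/acceptor beads (10 ug/ml final), 10 min; read AlphaScreen. Tdp1 at 1 nM final.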
HepG2 viability: qHTS for Inhibitors of TGF-b: Cytotox Counterscreen; actives 0.76% (n = 410,000); AID 588856, 2011; HepG2 CAGA-GFP viability, ATP luminescence, 18 h; Potency, µM (doses to about 46.1 µM), most hits filed as cytotoxic
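HepG2 CAGA-GFP cells (1000/well, DMEM with 1% FBS) received compound, then TGF-beta at 500 pg/mL final, and were incubated 18 hours at 37 degrees C. Viability was read by CellTiter-Glo luminescence. Media-only wells were set as complete cell-killing and DMSO as no toxicity.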
IL1B secr inh: qHTS for Inhibitors of Inflammasome Signaling: IL-1-beta AlphaLISA Primary Screen; THP-1 LPS/ATP IL-1B secretion, AlphaLISA, 16 h; hits give low values; activity change, % at 57.5 µM; actives 4.7% (n = 360,000); in the data active = activity change below about -50%; inconclusive = mostly about -30% to -49%
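THP-1 cells pretreated 1 hr with compounds (up to 57.5 uM final), then stimulated with LPS (250 ng/mL final) plus ATP (1.25 mM final); secreted IL-1B measured by AlphaLISA after 16 hr, decreased signal indicating inhibition.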
DT40 TDP1 CPT: qHTS for Inhibitors of human tyrosyl-DNA phosphodiesterase 1 (TDP1): qHTS in cells in presence of CPT; chicken DT40 Tdp1-/-;hTDP1 cells + 20 nM CPT, ATP luminescence, 48 h; Potency, µM (doses to about 46.2 µM), actives largely listed as inhibitors; actives 12% (n = 420,000); AID 686979, 2013; also: nearly all actives have a fitted effect of over 55% in size
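Cell growth measured by CellTiter-Glo luminescence after a minimum 48 h, 37 C compound exposure with 20 nM CPT in Tdp1-knockout DT40 cells stably expressing hTDP1, seeded 400/well; qHTS titration format.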
DT40 TDP1 no CPT: qHTS for Inhibitors of human tyrosyl-DNA phosphodiesterase 1 (TDP1): qHTS in cells in absence of CPT; DT40 Tdp1-/- hTDP1 cells, no CPT, ATP luminescence, 48 h; Potency, µM (highest dose often 46.2 µM), hits mostly inhibitors; actives 15% (n = 420,000); AID 686978, 2013; also: nearly all actives have a fitted effect of over 55% in size
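Readout: luminescence from CellTiter-Glo after 30 min in the dark at RT. Cells: DT40 Tdp1-/- with stable hTDP1, 400/well. Exposure: compounds alone, ≥48 hr, 37 °C.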
A number is an active result; 0 = inactive; ? = inconclusive; - = not tested or not shown; [ ] = dose if it differs, or a comment. Unless noted, calls follow the shape of the dose curve; as a rule, active = well fitted curve in the direction sought with a large enough effect; inconclusive = small, poorly fitted or top-dose-only effect, or another doubt; inactive = no such curve, though single readings can be large; an effect the other way counts as inactive or inconclusive.

SMILES	TGFb inhibitor	TDP1 block	HepG2 viability	IL1B secr inh	DT40 TDP1 CPT	DT40 TDP1 no CPT
CC1=C(c2ccc(C(C)C)cc2)S(=O)(=O)N=C1N1CCC(C(=O)NCCc2ccco2)CC1	0	0	0	-	23µM	?
CCc1nc2c(OCc3cc(Cl)cc(Cl)c3)cccn2c1N(C=O)Cc1ccc(OC)cc1	?	-	0	-79	23µM	?
c1ccc(Sc2ncnc3c2oc2ccccc23)cc1	0	0	0	0	0	0
O=C(O)CCC(=O)C(=O)O	-	0	-	-	0	0
COc1ccc(NC(=O)/C=C2\SC(=O)NC2=O)cc1	0	0	0	-51	0	0
O=C(Nc1nnc(-c2cccs2)o1)c1cccc(C(F)(F)F)c1	?	0	0	0	5.2µM	5.2µM
Cc1ccc(N2C(=O)C3C4C=CC(CNC(=S)Nc5cccc(Cl)c5)(O4)C3C2=O)cc1 (centres undefined)	?	0	0	0	?	14.6µM
Oc1ccc2ccccc2c1N=Nc1ccccn1	0	0	0	0	0.65µM	0.58µM
O=C(C1CCC(CNS(=O)(=O)c2cccs2)CC1)N1CCN(c2ccc(F)cc2)CC1 (centres undefined)	0	0	0	?	?	20.6µM
O=C(c1cccc(C(=O)N(c2ccccn2)C2CCCCC2)c1)N(c1ccccn1)C1CCCCC1	0	0	0	0	11.6µM	9.2µM
Cc1ccc(NC(=S)NCCc2ccc(F)cc2)c(C)c1	0	0	0	0	0	?
O=C(Nc1sc2c(c1C(=O)O)CCC2)c1cccc(Cl)c1	0	-	0	0	0	0
Cc1csc2nc(COc3ccc(NC(=O)C(C)C)cc3)cc(=O)n12	0	0	0	-	0	0
O=C(NCCC1CCCCN1S(=O)(=O)c1ccccc1)C(=O)Nc1ccc(F)cc1F (centres undefined)	0	0	0	?	18µM	18µM
COc1cccc2c1-c1c(O)cccc1C2=O	0	-	0	0	0	0
CSc1ccccc1OCc1cc(C(=O)N2CCCC2c2nonc2C)no1 (centres undefined)	0	0	0	0	23.1µM	20.6µM
CCNC1CCC(Nc2ccnc3cc(Cl)ccc23)CC1 (centres undefined)	0	-	0	-98	18µM	9.2µM
COc1ccccc1OCc1ccc(C(=O)Nc2ccc(C)c(C)c2)o1	0	0	0	-	23µM	?
COCCOC(=O)c1c(C)oc2ccc(NS(=O)(=O)c3ccc(C)cc3)cc12	?	0	0	0	?	26µM
O=C(NNC(=S)Nc1ccccc1)c1cccc(Br)c1	?	0	0	0	0	0
COc1ccc(N(CC(=O)NC2CCCCC2)C(=O)CCCC(=O)Nc2ccccn2)cc1	0	0	0	0	0	0
CCOc1ccc(C(C)C)cc1S(=O)(=O)N1CCN(C(=O)c2ccco2)CC1	0	0	0	0	0	0
CNC(=O)/C(C#N)=C/c1c(N2CCN(c3ccc(OC)cc3)CC2)nc2c(C)cccn2c1=O	0	-	0	?	?	?
COc1ccccc1OCc1ccc(C(=O)Nc2cc(OC)c(OC)c(OC)c2)o1	0	0	0	?	?	?
O=C(C1CCCN(S(=O)(=O)c2cc(Cl)ccc2Cl)C1)N1CCCC1 (centres undefined)	0	0	0	0	?	0
COc1cccc2c(=O)c(SC(F)(F)C(F)C(F)(F)F)c(C)[nH]c12 (centres undefined)	0	0	0	0	?	18µM
